Results from the supplement of paper PMC8728848.
This is one part of a sample in which the strongest signals are shown more often than they occur.

What was measured:
Assay in all cases: glycan array binding signal (z-score within array); higher = stronger binding
Conditions in all cases: glycan notation: IUPAC condensed, linker removed
[1] = target: Fuc(a1-2)Gal(b1-3)GalNAc(a1-3)[Fuc(a1-2)]Gal(b1-4)Glc
Summary of the method: (§1)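 The Consortium for Functional Glycomics database supplied 3228 glycan arrays, of which those lacking an available protein sequence were dropped. The binding signal, a within-array Z-score, was averaged across arrays of the same protein sequence and across linkers. Negative scores can be read as non-binding.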

[2] = target: Fuc(a1-2)Gal(b1-3)[Fuc(a1-4)]GlcNAc
Summary of the method: as §1

[3] = target: Fuc(a1-2)[Gal(a1-3)]Gal(b1-3)GlcNAc(b1-2)Man(a1-3)[Fuc(a1-2)[Gal(a1-3)]Gal(b1-3)GlcNAc(b1-2)Man(a1-6)]Man(b1-4)GlcNAc(b1-4)[Fuc(a1-6)]GlcNAc
Summary of the method: as §1

[4] = target: Fuc(a1-2)[Gal(a1-3)]Gal(b1-3)GlcNAc(b1-6)GalNAc
Summary of the method: as §1

[5] = target: Fuc(a1-2)[Gal(a1-3)]Gal(b1-4)GlcNAc(b1-3)[Fuc(a1-2)[Gal(a1-3)]Gal(b1-4)GlcNAc(b1-6)]GalNAc
Summary of the method: as §1

[6] = target: Fuc(a1-2)[Gal(a1-3)]Gal(b1-4)[Fuc(a1-3)]GlcNAc(b1-3)GalNAc
Summary of the method: as §1

[7] = target: Fuc(a1-2)[GalNAc(a1-3)]Gal(b1-3)GlcNAc(b1-6)GalNAc
Summary of the method: as §1

[8] = target: Fuc(a1-2)[GalNAc(a1-3)]Gal(b1-4)[Fuc(a1-3)]GlcNAc(b1-3)GalNAc
Summary of the method: as §1

Fuc(a1-3)GlcNAc = target: Fuc(a1-3)GlcNAc
Summary of the method: as §1

[9] = target: Fuc(a1-3)[Gal(b1-4)]GlcNAc(b1-2)Man
Summary of the method: as §1

[10] = target: Fuc(a1-3)[Gal(b1-4)]GlcNAc(b1-3)Gal(b1-3)[Fuc(a1-4)]GlcNAc
Summary of the method: as §1

Fuc(a1-4)GlcNAc = target: Fuc(a1-4)GlcNAc
Summary of the method: as §1

[11] = target: Gal(a1-4)Gal(b1-3)GlcNAc(b1-2)Man(a1-3)[Gal(a1-4)Gal(b1-3)GlcNAc(b1-2)Man(a1-6)]Man(b1-4)GlcNAc(b1-4)GlcNAc
Summary of the method: as §1

[12] = target: Gal(a1-4)Gal(b1-4)GlcNAc(b1-3)Gal(b1-4)Glc
Summary of the method: as §1

[13] = target: Gal(b1-3)GalNAc(b1-4)[Neu5Ac(a2-3)]Gal(b1-4)Glc
Summary of the method: as §1

[14] = target: Gal(b1-3)GlcNAc(b1-2)Man(a1-3)[Gal(b1-3)GlcNAc(b1-2)Man(a1-6)]Man(b1-4)GlcNAc(b1-4)[Fuc(a1-6)]GlcNAc
Summary of the method: as §1

[15] = target: Gal(b1-3)[Fuc(a1-4)]GlcNAc(b1-2)Man
Summary of the method: as §1

[16] = target: Gal(b1-4)GalNAc(b1-3)[Fuc(a1-2)]Gal(b1-4)GlcNAc
Summary of the method: as §1

[17] = target: Gal(b1-4)GlcNAc(b1-2)[Gal(b1-4)GlcNAc(b1-6)]Man(a1-6)[GlcNAc(b1-4)][Gal(b1-4)GlcNAc(b1-2)[Gal(b1-4)GlcNAc(b1-4)]Man(a1-3)]Man(b1-4)GlcNAc(b1-4)[Fuc(a1-6)]GlcNAc
Summary of the method: as §1

[18] = target: Gal(b1-4)GlcNAc(b1-3)Gal(b1-4)GlcNAc(b1-3)Gal(b1-4)GlcNAc(b1-2)Man(a1-3)[Gal(b1-4)GlcNAc(b1-3)Gal(b1-4)GlcNAc(b1-3)Gal(b1-4)GlcNAc(b1-2)Man(a1-6)]Man(b1-4)GlcNAc(b1-4)[Fuc(a1-6)]GlcNAc
Summary of the method: as §1

[19] = target: Gal(b1-4)GlcNAc(b1-3)Gal(b1-4)GlcNAc(b1-3)Gal(b1-4)GlcNAc(b1-3)Gal(b1-4)GlcNAc(b1-2)Man(a1-3)[Gal(b1-4)GlcNAc(b1-3)Gal(b1-4)GlcNAc(b1-3)Gal(b1-4)GlcNAc(b1-3)Gal(b1-4)GlcNAc(b1-2)Man(a1-6)]Man(b1-4)GlcNAc(b1-4)[Fuc(a1-6)]GlcNAc
Summary of the method: as §1

[20] = target: Gal(b1-4)GlcNAc(b1-6)GalNAc
Summary of the method: as §1

Gal3S(b1-3)GlcNAc = target: Gal3S(b1-3)GlcNAc
Summary of the method: as §1

[21] = target: Gal3S(b1-4)[Fuc(a1-3)]Glc6S
Summary of the method: as §1

GalNAc(a1-3)Gal = target: GalNAc(a1-3)Gal
Summary of the method: as §1

GalNAc(b1-3)GlcNAc = target: GalNAc(b1-3)GlcNAc
Summary of the method: as §1

GalNAc(b1-4)GlcNAc = target: GalNAc(b1-4)GlcNAc
Summary of the method: as §1

GalNAc4S6S(b1-4)GlcNAc = target: GalNAc4S6S(b1-4)GlcNAc
Summary of the method: as §1

[22] = target: Glc(a1-6)Glc(a1-6)Glc(a1-6)Glc
Summary of the method: as §1

[23] = target: GlcNAc(a1-4)Gal(b1-4)GlcNAc(b1-3)Gal(b1-4)GlcNAc
Summary of the method: as §1

B1: AidA (Burkholderia cenocepacia) (protein)
chain: MSRVTDVLVSFDTETILKKYPNPSKNPAAPTLIDWRYVYMVTNQDNVISGQAGGELDLKAQVGDLIRWRETSLSLGFENQVVFYKFIGNVGNDLISTPTPRVAEASIPVPNTSKPEVPTCQKVANYYWSSECLKVGRVTYHFQFQIIDRNCQSQGCFSWDPFISIHN
glycan array binding signal (z-score) [1]: -0.374 | glycan array binding signal (z-score) [2]: -0.268 | glycan array binding signal (z-score) [3]: 1.35 | glycan array binding signal (z-score) [4]: 0.594 | glycan array binding signal (z-score) [5]: 0.451 | glycan array binding signal (z-score) [6]: -0.44 | glycan array binding signal (z-score) [7]: 1.7 | glycan array binding signal (z-score) [8]: 19.7 | glycan array binding signal (z-score) (Fuc(a1-3)GlcNAc): -0.017 | glycan array binding signal (z-score) [9]: 0.556 | glycan array binding signal (z-score) [10]: -0.459 | glycan array binding signal (z-score) (Fuc(a1-4)GlcNAc): 3.1 | glycan array binding signal (z-score) [11]: 0.346 | glycan array binding signal (z-score) [12]: -0.277 | glycan array binding signal (z-score) [13]: 0.172 | glycan array binding signal (z-score) [14]: -0.149 | glycan array binding signal (z-score) [15]: -0.108 | glycan array binding signal (z-score) [16]: -0.557 | glycan array binding signal (z-score) [17]: -0.272 | glycan array binding signal (z-score) [18]: 1.44 | glycan array binding signal (z-score) [19]: 0.416 | glycan array binding signal (z-score) [20]: -0.507 | glycan array binding signal (z-score) (Gal3S(b1-3)GlcNAc): 2.41 | glycan array binding signal (z-score) [21]: 2.38 | glycan array binding signal (z-score) (GalNAc(a1-3)Gal): 0.384 | glycan array binding signal (z-score) (GalNAc(b1-3)GlcNAc): -0.115 | glycan array binding signal (z-score) (GalNAc(b1-4)GlcNAc): 1.43 | glycan array binding signal (z-score) (GalNAc4S6S(b1-4)GlcNAc): -0.374 | glycan array binding signal (z-score) [22]: -0.597 | glycan array binding signal (z-score) [23]: 0.177
